Test results published in the supplement of paper PMC10042075.

tested on: LASCPC-01; assay: cell viability relative to DMSO control (fraction); higher = less growth inhibition (more viable cells); details: 2 µM; 72 h
Description: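 High-throughput single-dose screen in the LASCPC-01 NEPC cell line in 384-well plates. Cells were treated with each compound at 2 µM for 72 h, and viability was read by CellTiter-Glo luminescence. Values are normalised to the DMSO control (compound/DMSO) from three replicates; only the 5-HT-related subset of the 7315-compound library is given.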

SMILES | cell viability
C=C[C@H]1CN2CC[C@@]3(C(=O)Nc4ccccc43)[C@@H]2C[C@@H]1/C(=C\OC)C(=O)OC [Isocorynoxeine] | 0.677
